A selection: hits, their analogues and other compounds. The true share with any hit is near 3.6%.
MazF activator – increases E. coli MazEF RNase cleavage of RNA | P0AE70 | FAM/BHQ RNA-DNA oligo cleavage fluorescence, 5 h | activation, % at 20 µM | 350,000 compounds, 0.32% hits | AID 504720; in the data active = activation above about 50%
Bead autofluor – flagged as autofluorescent in microsphere protease counterscreen; compound autofluorescence counterscreen, microsphere flow cytometry; active compounds read high; fluorescence intensity (no concentration beside the values); 360,000 compounds, 3.1% hits; in the data active = fluorescence intensity above about 16000; inconclusive = no clear call, values can overlap the other calls
BoNT-A LC inh2 – blocks Botulinum neurotoxin A light chain protease; multiplex microsphere protease substrate cleavage, flow cytometry; inhibition, % at 10 µM; 360,000 compounds, 0.17% hits; AID 588499
BoNT F protease – blocks Botulinum neurotoxin F light chain protease; Multiplex microsphere protease cleavage assay, flow cytometry; inhibition, % at 10 µM; 360,000 compounds, 0.22% hits; AID 588497; in the data active = inhibition above about 35%, passing the limit was not always enough; inconclusive = no clear call, values can overlap the other calls
Anthrax LF inh2 – inhibitors of Bacillus anthracis lethal factor protease; P15917; multiplex microsphere protease cleavage assay, LF; inhibition, % at 10 µM; 360,000 compounds, 0.12% hits
Target sequence (P15917 whole entry, looked up): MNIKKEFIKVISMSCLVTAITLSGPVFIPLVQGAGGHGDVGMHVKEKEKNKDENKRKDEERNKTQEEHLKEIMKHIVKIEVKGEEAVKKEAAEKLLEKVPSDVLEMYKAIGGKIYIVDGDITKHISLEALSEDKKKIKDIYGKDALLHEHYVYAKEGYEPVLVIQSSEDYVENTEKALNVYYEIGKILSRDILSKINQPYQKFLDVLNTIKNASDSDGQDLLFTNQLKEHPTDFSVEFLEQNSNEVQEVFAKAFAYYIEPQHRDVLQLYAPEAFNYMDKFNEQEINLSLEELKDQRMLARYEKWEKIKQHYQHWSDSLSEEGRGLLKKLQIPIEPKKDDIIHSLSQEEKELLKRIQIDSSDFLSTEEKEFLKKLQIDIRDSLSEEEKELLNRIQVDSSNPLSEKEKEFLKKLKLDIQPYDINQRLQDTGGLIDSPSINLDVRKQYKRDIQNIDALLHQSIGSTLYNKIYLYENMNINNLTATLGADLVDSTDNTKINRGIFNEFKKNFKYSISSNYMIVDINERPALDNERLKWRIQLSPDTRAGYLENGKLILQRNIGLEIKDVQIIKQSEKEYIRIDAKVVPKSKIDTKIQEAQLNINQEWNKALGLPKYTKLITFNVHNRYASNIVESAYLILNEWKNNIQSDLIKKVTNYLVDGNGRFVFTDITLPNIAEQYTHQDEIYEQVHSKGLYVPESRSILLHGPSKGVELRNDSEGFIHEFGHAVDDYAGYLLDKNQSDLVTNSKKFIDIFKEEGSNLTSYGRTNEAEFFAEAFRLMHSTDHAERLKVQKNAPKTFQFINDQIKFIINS
Large screens that a line does not name were inactive. Rule as the data show it, unless noted: active = inhibition above about 30%; inconclusive = no clear call, values can overlap the other calls; inactive = below that.

N#C/C(=C\c1ccco1)Sc1nc2ccccc2s1	Bead autofluor 23761
O=C(O)c1cccc(NS(=O)(=O)/C=C/c2ccccc2)c1	Bead autofluor 19766
O=C(O)CCc1nn2c3ccccc3n(CC(=O)c3ccccc3)c2nc1=O	Bead autofluor 22951
COc1cccc(S(=O)(=O)N(C)C[C@@H]2Oc3cc(C#CCN(C)C)ccc3S(=O)(=O)N([C@H](C)CO)C[C@@H]2C)c1	none
CCOC(=O)CSc1nc2cc(C)cc(C)c2cc1C#N	none
CSc1ccc(C2Nc3ccccc3-c3cc(C)nn32)cc1 (centres undefined)	Bead autofluor 21584
Cc1c(C(=O)O)sc2[nH]c(=O)n(Cc3ccccc3)c(=O)c12	none
COc1ccccc1OCC(=O)NCc1ccco1	none
Brc1cccc(-c2nc3ccc(Br)cn3c2Cc2ccccc2)c1	none (no result: MazF activator)
Cc1cc(C(=O)Nc2nnc(C(F)(F)F)s2)no1	Bead autofluor 22963
Cc1c(N2C(=O)c3ccccc3C2(O)c2ccccc2)c(=O)n(-c2ccccc2)n1C (centres undefined)	none
N#C/C(=C\c1cc(Cl)ccc1O)C(=O)NC1CCCCC1	none
c1ccc(-c2csc3ncnc(NCCCN4CCOCC4)c23)cc1	none
COc1ccc(-c2cc(=O)n(-c3nc4ccccc4[nH]3)[nH]2)cc1	Bead autofluor 23993, BoNT-A LC inh2 inconclusive
CCOc1ccccc1CNC(=O)C1CCCN(c2nnc(C)c3c(C)n(-c4ccccc4)nc23)C1 (centres undefined)	Bead autofluor 19018
Cc1c(N2C(=O)/C(=C\c3ccc(N(C)C)cc3)N(C)C2=S)c(=O)n(-c2ccccc2)n1C	MazF activator 130.6
O=S(=O)(NCCc1ccncc1)c1ccc(Br)cc1	Bead autofluor 22923
COc1cc(CNC(=O)Nc2cccn3nc(COCCO)nc23)cc(OC)c1OC	none (no result: MazF activator)
CCN(CC)c1ccc(/C=N/n2c(C)cc(C)cc2=O)cc1	Bead autofluor 19156
COc1ccc2[nH]c(=O)c(CN(CCO)C(=O)c3cccs3)cc2c1	Bead autofluor 22556
COCCn1c(SCC(=O)Nc2ccc3c(c2)OCCO3)nnc1-c1c[nH]c2ccccc12	Bead autofluor 22982
Cn1c(CN2CCCC2)nc2cc(NC(=O)C3CCCCC3)ccc21	Bead autofluor 17014
COc1ccc(CNC(=O)CSc2nnc3c(n2)[nH]c2ccc(F)cc23)cc1	none
C=CCn1c(COC)nnc1SCC(=O)c1ccc(F)cc1	Bead autofluor 16919, BoNT-A LC inh2 inconclusive
CCCC#CCN1CCN(C23CC4CC(CC(C4)C2)C3)CC1	none
NC(=O)CNC1CC(=O)N(CCc2ccccc2)C1=O (centres undefined)	Bead autofluor 23483
O=C(Nc1cccc(Cl)c1)Nc1nccs1	Bead autofluor 16192, BoNT-A LC inh2 inconclusive
CCCC(=O)N1CCC1(C)C(=O)Nc1ccc2nccnc2c1 (centres undefined)	none (no result: MazF activator)
Cc1cc(=O)[nH]c(SCCCOc2ccccc2Cl)n1	Bead autofluor 20446
O=C(Nc1cc(Cl)cc(Cl)c1)c1cnn2cccnc12	none
Cn1c(CN2CCCCC2)nc2cc(NC(=O)c3ccccc3Cl)ccc21	Bead autofluor 20760
CCc1ccc(C(=O)NC2CCCCC2)s1	Bead autofluor 20340
C=CCn1c(=O)/c(=C/c2ccc(Cl)cc2)s/c1=C(\C#N)c1nnc2n1CCCCC2	none
Cc1ccc(Cn2c(CN3CCOCC3)nc3c2c(=O)[nH]c(=O)n3C)cc1	Bead autofluor 22053
CCc1ccc(N2CN(Cc3cccnc3)CNC2=S)cc1	none
CN(C)c1ccc(CN(C(=O)C2COc3ccccc3O2)C2CCS(=O)(=O)C2)cc1 (centres undefined)	Bead autofluor 19479
CCOC(=O)C1(C(=O)OCC)C(C)CC(=O)N1c1ccccc1OC (centres undefined)	none
CC(NC(=O)C1CC(=O)N(c2ccc3c(c2)OCCO3)C1)c1ccccc1 (centres undefined)	none
COc1ccccc1N=c1oc2c(OC)cccc2cc1C(=O)NCc1ccco1	MazF activator 69, Bead autofluor 20264
CCn1c(SCc2nc3ccccc3[nH]2)nnc1-c1cccs1	Bead autofluor 21099, BoNT-A LC inh2 inconclusive
CCC(=NCc1cccnc1)c1c(O)n(-c2ccccc2C)c(=O)[nH]c1=O	BoNT F protease inconclusive
COc1ccc(S(=O)(=O)N2CCN(C(=O)C3COc4ccccc4O3)CC2)cc1 (centres undefined)	none
COCC(=O)NC1CCN(CC(=O)Nc2ccccc2[N+](=O)[O-])CC1	none
COC(=O)C1=C(O)C(C(=O)OC)C(c2ccc(C)cc2)C(C#N)(C#N)C1c1ccc(C)cc1 (centres undefined)	Bead autofluor 22296
CC(Sc1nnc(-c2cccs2)n1Cc1ccccc1)C(=O)NCc1ccc2c(c1)OCO2 (centres undefined)	MazF activator 64
O=C1NC(=O)C2(Cc3ccccc3N3CCCC32)C(=O)N1c1ccccc1 (centres undefined)	none
O=C1CC(CCC(=O)NC2CC2)c2ccccc2N1 (centres undefined)	Bead autofluor 20432
O=C(CN1C(=O)CSc2ccccc21)NC1CCCC1	none
Cc1ccc(S(=O)(=O)N2CCN(C(=O)COC(=O)/C=C/c3ccccc3[N+](=O)[O-])CC2)c(C)c1	none
CC(N=Cc1cc([N+](=O)[O-])ccc1O)c1ccccc1 (centres undefined)	none
COC(=O)c1ccc(C(=O)OC)c(NC(=S)N2CCCC(C)C2)c1 (centres undefined)	none
Cn1cc(-c2nnnn2-c2cccc(C(F)(F)F)c2)c(C(F)(F)F)n1	Bead autofluor 24492
CC(=O)Nc1ccc(S(=O)(=O)NC2(C(F)(F)F)NC(=O)N(C3CCCCC3)C2=O)cc1 (centres undefined)	Bead autofluor 23390, BoNT-A LC inh2 inconclusive
Cc1ccc([C@H]2N[C@]3(CCCN(Cc4ccccc4)C3=O)[C@H]3C(=O)N(C)C(=O)[C@@H]23)cc1	none
O=C1C2ON(c3ccccc3)C(c3ccncc3)C2C(=O)N1c1ccc(N2CCOCC2)cc1 (centres undefined)	none
CCS(=O)(=O)N1CCN(c2ccccn2)CC1	Bead autofluor 26268
COC(=O)c1ccc(NC(=O)c2cccc(Cl)c2)o1	Bead autofluor 23122
Cc1ccc(S(=O)(=O)N(CC(=O)Nc2ccc(C(N)=O)cc2)C(=O)N2CCN(C)CC2)cc1	BoNT F protease inconclusive
O=C(CSc1nnc(CNC(=O)c2ccco2)o1)Nc1ccc(Br)cc1	none
CN1C(=O)CC(N2CCN(C(=O)CN3CCCC3)CC2)C1=O (centres undefined)	Bead autofluor 24470
CCCNNC(=O)C(O)(c1ccccc1)c1ccccc1	none
CC(=O)Nc1cc(N=Cc2ccc(O)cc2O)c(Cl)cc1Cl	MazF activator 130

Source: PubChem BioAssay (several laboratories)
